# Measurements as given in PubChem BioAssay (NCATS).
# Inconclusive results are not listed. Calls of active or inactive are those of the source. The call rests on the fitted dose curve; in most records, active means well fitted inhibition curve with a large enough effect; inconclusive means small, poorly fitted or top-dose-only effect; inactive means flat fitted curve, though single readings scatter.
# Tested on: CP252
# Experiment: qHTS profiling for inhibitors of Plasmodium falciparum proliferation (AID 504749); further: nearly all actives have a fitted effect of over 60% in size;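 on activity, negative = inhibition: 0% = DMSO vehicle and full inhibition = artemisinin control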
# Conditions: P. falciparum in erythrocytes, SYBR Green DNA, 72 h; series mostly up to 28.7 µM; activity, negative = inhibition: at the top concentration
# In short: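 Readout was DNA-dye fluorescence from lysed cultures, ex 485/em 535 nm. Parasitized red cells had grown 72 h with compound; data scaled between 0.29 uM artemisinin and DMSO wells and corrected using vehicle-only plates.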
# Potency means the concentration at half of the fitted maximal effect.
SMILES,Potency,"activity, negative = inhibition"
CN(C)c1ccc(C(=C2C=CC(=[N+](C)C)C=C2)c2ccccc2)cc1,12.6 µM (active),
O=C(OCc1ccccc1)c1ccccc1,,0.354% (inactive)
Nc1ccc(C(=O)O)c(O)c1,,11% (inactive)
O=C(/C=C/c1ccccc1)NCCO,,2.9% (inactive)
O=C1CN(/N=C/c2ccc(-c3ccc([N+](=O)[O-])cc3)o2)C(=O)N1,,1.14% (inactive)
CCCCCCCCCCCCCCCCCC(=O)O,,-0.741% (inactive)
O=C(O)c1cc(O)c(O)c(O)c1,,-25.6% (inactive)
C[S+](CC[C@H](N)C(=O)O)C[C@H]1O[C@@H](n2cnc3c(N)ncnc32)[C@H](O)[C@@H]1O (some centres undefined),,7.74% (inactive)
CCOC(=O)c1ccccc1O,,2.86% (inactive)
COc1cc(/C=C/C(=O)N2CCN(CC(=O)N3CCCC3)CC2)cc(OC)c1OC,,-0.0845% (inactive)
Nc1cc(-c2ccncc2)c[nH]c1=O,,6.31% (inactive)
O=C(O)c1ccccc1Nc1cccc(C(F)(F)F)c1,,-21.1% (inactive)
c1ccc2sc(SN3CCOCC3)nc2c1,,-15.8% (inactive)
Clc1ccccc1-c1nc(-c2ccncc2)no1,,1.92% (inactive)
CCOc1ccc2nc(S(N)(=O)=O)sc2c1,,-8.22% (inactive)
O=C(O)/C=C/C(O)c1ccc(Cl)cc1 (centres undefined),,-2.4% (inactive)
Oc1c(Br)cc(Br)c2cccnc12,,-16.6% (inactive)
Cc1ccc(C(=O)c2ccc(CC(=O)O)n2C)cc1,,4.82% [at 12.8 µM] (inactive)
Cc1cc(O)c2ccccc2c1O,,5.27% (inactive)
COc1ccc(-c2cc(=S)ss2)cc1,,3.36% (inactive)
CN1[C@@H]2CC[C@H]1CC(OC(=O)C(CO)c1ccccc1)C2 (some centres undefined),,-0.182% (inactive)
CCCSc1ccc2nc(NC(=O)OC)[nH]c2c1,,-7.73% [at 12.8 µM] (inactive)
O=C(O)[C@H](CC(=O)N1C[C@H]2CCCC[C@H]2C1)Cc1ccccc1,,-0.112% (inactive)
C=C(Nc1ccc(OCC)cc1)Nc1ccc(OCC)cc1,inactive,
